Source: PubChem BioAssay
Values joined by “and” are separate entries in the source; they are usually repeats but may differ in a detail not shown here. Identical values can stand only once. Results filed as inconclusive are left out. Active and inactive are the calls of the source.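 How the source made its calls, unless noted: active means normalized viability below 100% at a tested concentration; inactive means the rest.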

Experiments:
[1] = stimulators of nuclear beta-catenin in C2C12, primary screen, imaging, WNT3A-conditioned medium, mouse C2C12, NPC library (AID 1117326; in the data active means nuclear beta-catenin stimulation mostly above about 4.2%, no sharp cut-off; inactive means mostly below about 10%); conditions: stronger effect = higher value
[2] = stimulators of insulin release from INS-1E, primary screen, cell-based, 5 mM glucose, NPC library (AID 1117329;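 active means compound raises insulin release from rat beta cells at 5 mM glucose, no numeric limit stated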); conditions: rat INS-1E insulin secretion, at 10 µM, stronger effect = higher value
[3] = growth inhibition of GSK3B-pretreated HCT116 cells – cell-based, CellTiter-Glo, 0.2 to 20 µM (AID 1117336;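 active means compounds lowering colon cancer cell viability after pretreatment blocking the GSK3B kinase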); conditions: HCT116 viability after GSK3B inhibitor, at 20 µM, stronger effect = higher value
[4] = inhibition of endothelial tube formation, primary screen, imaging, VEGF stimulated, CD31 staining, tube area, NPC library (AID 1117340;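 active means compound that reduces growth-factor-driven endothelial tube area in a mixed cell culture, no cutoff stated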); conditions: VEGF-stimulated ADSC/ECFC co-culture, at 10 µM, stronger effect = higher value
[5] = glucagon-like peptide 1 release enhancers, primary assay, NCI-H716 cell line, NPC library (AID 1117341;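 active means compound raises GLP1 secretion from the human gut endocrine cells, with no numeric limit stated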); conditions: NCI-H716 cells, at 10 µM, stronger effect = higher value
[6] = HCT116 colon cancer cell growth inhibition, primary screen, CellTiter-Glo luminescence, NPC library (AID 1117342;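 active means compounds that lower survival of HCT116 colon cancer cells in the luminescence readout, no numeric limit stated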); conditions: at 20 µM (top of the series)
[7] = CellTiter-Glo luminescent readout of SW480 viability loss, NPC library primary (AID 1117343;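 active means compounds that lower viability of the colon cancer cells in the luminescence readout, with no numeric limit stated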); conditions: CellTiter-Glo luminescence; at 20 µM (top of the series) unless noted
[8] = decreased DLD-1 cellular survival, CellTiter-Glo luminescent readout, NPC compound collection, primary HTS (AID 1117346;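 active means compounds that lower survival of DLD-1 colon cancer cells in the luminescence readout, no cutoff given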); conditions: DLD-1 viability, CellTiter-Glo luminescence; at 20 µM (top of the series)
[9] = growth inhibition of DIPG glioma cells, dose response, cell-based, SU-DIPG-XVII, MIPE5.0, CellTiter-Glo, qHTS (AID 1347060; cut-off not given, nearly all actives have AC50 up to about 26 µM;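 on AC50: cells exposed to compound for 48 hours before viability readout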); conditions: SU-DIPG-XVII viability, CellTiter-Glo ATP luminescence
[10] = growth inhibition of DIPG glioma cells, dose response, cell-based, SU-DIPG-XIII, MIPE4.0, CellTiter-Glo, qHTS (AID 1347061; cut-off not given, nearly all actives have AC50 up to about 37 µM;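 further: cells exposed to compound for 48 hours before readout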); conditions: SU-DIPG-XIII viability, CellTiter-Glo ATP luminescence
[11] = growth inhibition of DIPG glioma cells, dose response, cell-based, JHH-DIPG-1, MIPE4.0, CellTiter-Glo, qHTS (AID 1347062; cut-off not given, nearly all actives have AC50 up to about 27 µM;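 on AC50: cells exposed to compound for two days before readout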); conditions: JHH-DIPG-1 viability, CellTiter-Glo ATP luminescence
[12] = sensitizers of A549 cells to miR-34 induction, primary screen, imaging, A549 dox-inducible miR-34, nuclei and caspase counts (AID 1347080;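 active means compounds whose cell count with miR-34 switched on is under 0.7 times the count with it off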); conditions: A549 miR-34 inducible, Hoechst nuclei count, 48 h
[13] = ovarian cancer cell viability with rucaparib, profiling panel, oncology-focused library, rucaparib conditional (AID 1508598); conditions: patient-derived ovarian cancer cells, CellTiter-Glo viability, 144 h, stronger effect = lower value
[14] = viability rescue of complex I mutant cybrids, primary screen, cell-based, galactose medium, ATP luminescence (AID 1645843;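 active means z-score of at least 1.8 in each of two replicates, scored against plate mean and spread of sample wells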;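 further: positive z means more ATP and so rescue of galactose-driven cybrid death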); conditions: complex I mutant cybrid cells, 72 h, stronger effect = higher value
[15] = SU-DIPG-XXV glioma cell viability, MIPE5.0 library, qHTS (AID 1347068; cut-off not given, nearly all actives have IC50 up to about 30 µM;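 on IC50: cells exposed to compound for 48 hours before viability readout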)
[16] = molecular target: NAD(+) hydrolase SARM1 (Homo sapiens) (UniProt Q6SZW1); assay: SARM1 TIR NADase inhibitors, cell lysate, NAD-Glo luminescence (AID 1508614;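 active means compound whose remaining NAD level is above about 45 nM, limit read from the data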); conditions: SAM-TIR HEK293T lysate NADase, at 1 µM, stronger effect = higher value
[17] = survival rescue of mitochondrial mutant cells in low glucose, primary screen, MELAS cybrids, Rieske KO mouse fibroblasts, CellTiter-Glo (AID 1508586;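 active means mean z-score across replicates of 1.96 or higher in either the MELAS or the Rieske mutant cell line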;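 further: z relative to plate mean and SD of compound and empty wells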)
[18] = test system: Aerobactin synthetase IucA (Klebsiella pneumoniae); assay: IucA aerobactin synthetase inhibitors, biochemical, Tocris library, absorbance (AID 1345561; call rule not given here;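 further: 100% = enzyme without compound and 0% = no enzyme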); conditions: purified IucA enzyme assay, absorbance (OD) read-out; stronger effect = lower value;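 tested at 8 µM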
[19] = stronger effect = lower value, cell number ratio, induced over uninduced
[20] = measured here: relative caspase fold change +Dox/-Dox
[21] = measured here: total cells with miR-34 induction, stronger effect = lower value
[22] = measured here: total cells without miR-34 induction
[23] = at 0.000305 µM, OCI-C5x cells, with rucaparib 10 µM, 100% = cells with rucaparib alone
[24] = at 0.000305 µM, OCI-C5x cells, without rucaparib
[25] = at 0.000305 µM, OCI-P5x cells, with rucaparib 20 µM, 100% = cells with rucaparib alone
[26] = at 0.000305 µM, OCI-P5x cells, without rucaparib
[27] = at 0.00122 µM, OCI-C5x cells, with rucaparib 10 µM, 100% = cells with rucaparib alone
[28] = at 0.00122 µM, OCI-C5x cells, without rucaparib
[29] = at 0.00122 µM, OCI-P5x cells, with rucaparib 20 µM, 100% = cells with rucaparib alone
[30] = at 0.00122 µM, OCI-P5x cells, without rucaparib
[31] = at 0.00488 µM, OCI-C5x cells, with rucaparib 10 µM, 100% = cells with rucaparib alone
[32] = at 0.00488 µM, OCI-C5x cells, without rucaparib
[33] = at 0.00488 µM, OCI-P5x cells, with rucaparib 20 µM, 100% = cells with rucaparib alone
[34] = at 0.00488 µM, OCI-P5x cells, without rucaparib
[35] = at 0.0195 µM, OCI-C5x cells, with rucaparib 10 µM, 100% = cells with rucaparib alone
[36] = at 0.0195 µM, OCI-C5x cells, without rucaparib
[37] = at 0.0195 µM, OCI-P5x cells, with rucaparib 20 µM, 100% = cells with rucaparib alone
[38] = at 0.0195 µM, OCI-P5x cells, without rucaparib
[39] = at 0.0781 µM, OCI-C5x cells, with rucaparib 10 µM, 100% = cells with rucaparib alone
[40] = at 0.0781 µM, OCI-C5x cells, without rucaparib
[41] = at 0.0781 µM, OCI-P5x cells, with rucaparib 20 µM, 100% = cells with rucaparib alone
[42] = at 0.0781 µM, OCI-P5x cells, without rucaparib
[43] = at 0.313 µM, OCI-C5x cells, with rucaparib 10 µM, 100% = cells with rucaparib alone
[44] = at 0.313 µM, OCI-C5x cells, without rucaparib
[45] = at 0.313 µM, OCI-P5x cells, with rucaparib 20 µM, 100% = cells with rucaparib alone
[46] = at 0.313 µM, OCI-P5x cells, without rucaparib
[47] = at 1.25 µM, OCI-C5x cells, with rucaparib 10 µM, 100% = cells with rucaparib alone
[48] = at 1.25 µM, OCI-C5x cells, without rucaparib
[49] = at 1.25 µM, OCI-P5x cells, with rucaparib 20 µM, 100% = cells with rucaparib alone
[50] = at 1.25 µM, OCI-P5x cells, without rucaparib
[51] = at 5 µM, OCI-C5x cells, with rucaparib 10 µM, 100% = cells with rucaparib alone
[52] = at 5 µM, OCI-C5x cells, without rucaparib
[53] = at 5 µM, OCI-P5x cells, with rucaparib 20 µM, 100% = cells with rucaparib alone
[54] = at 5 µM, OCI-P5x cells, without rucaparib
[55] = MELAS cybrid survival, CellTiter-Glo 48 h, stronger effect = higher value
[56] = Rieske KO mouse fibroblast survival, CellTiter-Glo 72 h

NAD(+) hydrolase SARM1 (Homo sapiens), sequence (Q6SZW1 whole entry, looked up): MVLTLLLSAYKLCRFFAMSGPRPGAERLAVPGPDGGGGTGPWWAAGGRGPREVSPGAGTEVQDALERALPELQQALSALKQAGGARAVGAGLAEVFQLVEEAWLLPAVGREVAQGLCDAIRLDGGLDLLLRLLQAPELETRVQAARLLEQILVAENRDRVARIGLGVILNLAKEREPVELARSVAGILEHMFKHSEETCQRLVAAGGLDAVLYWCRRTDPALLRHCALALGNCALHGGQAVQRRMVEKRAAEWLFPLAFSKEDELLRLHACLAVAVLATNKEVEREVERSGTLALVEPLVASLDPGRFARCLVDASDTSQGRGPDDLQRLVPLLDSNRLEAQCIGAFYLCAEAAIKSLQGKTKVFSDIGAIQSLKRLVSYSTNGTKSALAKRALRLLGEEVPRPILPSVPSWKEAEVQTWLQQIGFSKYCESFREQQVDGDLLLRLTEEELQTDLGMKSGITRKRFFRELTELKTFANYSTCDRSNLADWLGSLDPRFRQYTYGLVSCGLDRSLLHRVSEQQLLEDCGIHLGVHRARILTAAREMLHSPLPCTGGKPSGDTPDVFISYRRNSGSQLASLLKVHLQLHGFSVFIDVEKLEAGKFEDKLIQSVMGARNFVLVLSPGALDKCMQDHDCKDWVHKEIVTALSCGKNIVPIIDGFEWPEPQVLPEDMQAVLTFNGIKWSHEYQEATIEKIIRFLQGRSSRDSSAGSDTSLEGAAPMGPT

CCN(CC)CCNC(=O)c1c(C)[nH]c(/C=C2\C(=O)Nc3ccc(F)cc32)c1C
inactive: nuclear beta-catenin stimulation ([1]; at 10 µM) 0.3% | GLP1 secretion stimulation [5] 18.2% | fold change [12, 19] 0.916 | viability [13, 23] 110% | viability [13, 24] 107% | viability [13, 27] 114% | viability [13, 28] 102% | viability [13, 31] 113% | viability [13, 32] 108% | viability [13, 35] 115% | viability [13, 39] 118% | viability [13, 40] 111% | viability [13, 43] 123% | viability [13, 44] 113% | viability [13, 47] 126% | viability [13, 48] 117% | viability [13, 50] 104% | z-score [14] -1
780: cell count [12, 22]
1.17: fold change [12, 20]
715: cell count [12, 21]
-2%: nuclear beta-catenin stimulation ([1]; stimulation, at 2 µM)
active: insulin secretion stimulation [2] 47.3% | viability decrease [3] 108% | tube area decrease [4] 103% | inhibition of viability [6] 110% | viability decrease (inhibition) [7] 127% | viability decrease (inhibition) [8] 93.4% | AC50 [9] 7.42 µM | AC50 [10] 38.2 µM | AC50 [11] 10.8 µM | viability [13, 25] 84% | viability [13, 26] 93.8% | viability [13, 29] 98.6% | viability [13, 30] 88.3% | viability [13, 33] 96.3% | viability [13, 34] 97.4% | viability [13, 36] 99.1% | viability [13, 37] 98.7% | viability [13, 38] 95.9% | viability [13, 41] 95% | viability [13, 42] 99.9% | viability [13, 45] 93.2% | viability [13, 46] 99.5% | viability [13, 49] 89.1% | viability [13, 51] 60.6% | viability [13, 52] 21.7% | viability [13, 53] 1.9% | viability [13, 54] 12.8%

CCCCCOC(=O)Nc1nc(=O)n([C@@H]2O[C@H](C)[C@@H](O)[C@H]2O)cc1F
-1.4%: nuclear beta-catenin stimulation ([1]; stimulation, at 2 µM)
inactive: nuclear beta-catenin stimulation ([1]; at 10 µM) 0.5% | insulin secretion stimulation [2] -0.1% | viability decrease [3] -9.5% | tube area decrease [4] 5.3% | GLP1 secretion stimulation [5] -0.5% | inhibition of viability [6] 0.7% | viability decrease (inhibition) [7] -2% | viability decrease (inhibition) [8] -8.6% | outcome [9] | outcome [10] | outcome [11] | outcome [15] | remaining NAD [16] 10 nM

Nc1ccn(C2CO[C@H](CO)O2)c(=O)n1 (stereo partly drawn)
0.3%: nuclear beta-catenin stimulation ([1]; stimulation, at 2 µM)
inactive: nuclear beta-catenin stimulation ([1]; at 10 µM) 1.3% | insulin secretion stimulation [2] 2% | viability decrease [3] -8.3% | tube area decrease [4] 7.2% | GLP1 secretion stimulation [5] 0.5% | inhibition of viability [6] 4.2% | viability decrease (inhibition) [7] -18.8% | viability decrease (inhibition) [8] 3.7% | outcome [9] | outcome [10] | outcome [11] | outcome [15]

CC(C)OC(=O)C(C(=O)OC(C)C)=C1SC=CS1
7660: cell count [12, 21]
8520: cell count [12, 22]
0.974: fold change [12, 20]
0.382: z-score [17, 56]
0.1%: nuclear beta-catenin stimulation ([1]; stimulation, at 2 µM)
inactive: nuclear beta-catenin stimulation ([1]; at 10 µM) 1.3% | insulin secretion stimulation [2] 0.3% | viability decrease [3] 3.95% | tube area decrease [4] 4.8% | GLP1 secretion stimulation [5] 3.5% | inhibition of viability [6] -0.1% | viability decrease (inhibition) [7] 6.3% | viability decrease (inhibition) [8] 8.2% | outcome [9] | outcome [10] | outcome [11] | outcome [15] | fold change [12, 19] 0.9 | z-score [17, 55] -0.382

CCCCCCCCCCCCCCCC(=O)NCCO
inactive: nuclear beta-catenin stimulation ([1]; at 10 µM) 2.2% | insulin secretion stimulation [2] 4.7% | viability decrease [3] -7.4% | tube area decrease [4] -5.7% | GLP1 secretion stimulation [5] -1.8% | inhibition of viability [6] 1.3% | viability decrease (inhibition) [7] -42.2% | viability decrease (inhibition) [8] -11.2% | remaining activity [18] 113% | remaining NAD [16] 10 nM | z-score [14] 0.05
8.9%: nuclear beta-catenin stimulation ([1]; stimulation, at 2 µM)

CNC(=O)c1cc(Oc2ccc(NC(=O)Nc3ccc(Cl)c(C(F)(F)F)c3)cc2)ccn1
0.813 and 0.844: z-score [17, 56]
active: viability decrease [3] 120% | tube area decrease [4] 111% | inhibition of viability [6] 124% | viability decrease (inhibition) [7] 166% | viability decrease (inhibition) [8] 102% | AC50 [9] 14.8 µM | AC50 [10] 18.7 µM | AC50 [11] 18.7 µM | IC50 [15] 10.5 µM | viability [13, 26] 97.6% | viability [13, 30] 99.4% | viability [13, 34] 99.4% | viability [13, 42] 99.6% | viability [13, 53] 31.8%
1320 and 3300: cell count [12, 21]
inactive: nuclear beta-catenin stimulation ([1]; at 10 µM) -1.4% | insulin secretion stimulation [2] 0.4% | GLP1 secretion stimulation [5] -3.6% | fold change [12, 19] 0.979 and 1.42 | z-score [17, 55] -0.549 and -0.383 | viability [13, 23] 115% | viability [13, 24] 112% | viability [13, 25] 124% | viability [13, 27] 119% | viability [13, 28] 111% | viability [13, 29] 129% | viability [13, 31] 119% | viability [13, 32] 114% | viability [13, 33] 136% | viability [13, 35] 111% | viability [13, 36] 112% | viability [13, 37] 133% | viability [13, 38] 101% | viability [13, 39] 108% | viability [13, 40] 106% | viability [13, 41] 144% | viability [13, 43] 111% | viability [13, 44] 116% | viability [13, 45] 144% | viability [13, 46] 105% | viability [13, 47] 116% | viability [13, 48] 120% | viability [13, 49] 155% | viability [13, 50] 114% | viability [13, 51] 123% | viability [13, 52] 126% | viability [13, 54] 116%
1350 and 2320: cell count [12, 22]
0.87 and 0.612: fold change [12, 20]
9.1%: nuclear beta-catenin stimulation ([1]; stimulation, at 2 µM)
